Laboratory results from PubChem BioAssay (NCATS).
“And” between values parts separate entries of the source, which are not always exact repeats. Equal values may be shown once. Records with an inconclusive call do not appear. More than one record can exist for a structure, and the calls need not agree. The source made the active and inactive calls. Calls come from the whole dose curve; as a rule, active = well fitted curve in the direction sought with a large enough effect; inconclusive = small, poorly fitted or top-dose-only effect, or another doubt; inactive = no such curve, though single readings can be large; an effect the other way counts as inactive or inconclusive.

Assays:
[1] = Viability qHTS for spleen associated tyrosine kinase inhibitor (SYKi) drug resistant MV4-11 cells (AID 1963824); note: nearly all actives have a fitted effect of over 35% in size
Method in brief: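 SYK-inhibitor-resistant MV4-11 AML cells were seeded at 500 per well onto compound and cultured 72 hours (37 °C, 5% CO2). CellTiter-Glo was then added, and after 10 min at room temperature, luminescence gave viability.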

[2] = Quantitative highthroughput screen to assess conditional lethalithy of NOMO1 cells grown in RPMI1640 with untreated serum (RPMI+s) (AID 1963876); note: nearly all actives have a fitted effect of over 35% in size;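 for Viability: 100% = DMSO wells and 0% = empty wells without cells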
Method in brief: (§1)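 Each medium arm—HPLM with 10% dialyzed FBS, or RPMI1640 with 5 mM glucose and 10% untreated or dialyzed FBS—was screened against an 11-point, 3-fold compound titration for 48 h at 37 °C, with CellTiter-Glo luminescence as endpoint.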

[3] = Quantitative highthroughput screen to assess conditional lethalithy of P12 Ichikawa cells grown in Human Plasma-Like Medium with dialyzed fetal bovine serum (HPLM+ds) (AID 1963879); settings: Potency: viability; note: nearly all actives have a fitted effect of over 35% in size; for Viability: series mostly up to about 46 µM
Method in brief: as §1

[4] = Quantitative highthroughput screen to assess conditional lethalithy of P12 Ichikawa cells grown in RPMI1640 with untreated serum (RPMI+s) (AID 1963881); settings: Potency: viability; note: nearly all actives have a fitted effect of over 35% in size
Method in brief: as §1

[5] = Quantitative highthroughput screen to assess conditional lethalithy of SEM cells grown in Human Plasma-Like Medium with dialyzed fetal bovine serum (HPLM+ds) (AID 1963882); note: nearly all actives have a fitted effect of over 35% in size; for Viability: series mostly up to about 46 µM
Method in brief: as §1

[6] = Quantitative highthroughput screen to assess conditional lethalithy of SEM cells grown in RPMI1640 with unreated serum (RPMI+s) (AID 1963883); note: nearly all actives have a fitted effect of over 35% in size
Method in brief: as §1

[7] = Quantitative highthroughput screen to assess conditional lethalithy of SEM cells grown in RPMI1640 with dialyzed fetal bovine serum (RPMI+ds) (AID 1963884); note: nearly all actives have a fitted effect of over 35% in size
Method in brief: as §1

[8] = Quantitative highthroughput screen to assess conditional lethalithy of NOMO1 cells grown in Human Plasma-Like Medium with dialyzed fetal bovine serum (HPLM+ds) (AID 1963878); note: nearly all actives have a fitted effect of over 35% in size
Method in brief: as §1

[9] = Quantitative highthroughput screen to assess conditional lethalithy of P12 Ichikawa cells grown in RPMI1640 with dialyzed fetal bovine serum (RPMI+ds) (AID 1963880); settings: Potency: P12-Ichikawa viability; note: nearly all actives have a fitted effect of over 35% in size
Method in brief: as §1

[10] = Cellular viability qHTS for adrenocortical cancer (ACC) cell line NCI-H295R (AID 1963990); note: nearly all actives have a fitted effect of over 60% in size
Method in brief: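 Luminescent ATP read-out (CellTiter-Glo, 20 min RT) after 48 h drug exposure of NCI-H295R cells; a titration up to 46 uM final. Data normalized to doxorubicin (100% inhibition) and DMSO (0%); 4-parameter fit gives IC50, max response.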

[11] = Cellular viability qHTS for adrenocortical cancer (ACC) cell line SW-13 (AID 1963989); settings: SW-13 ACC cells viability, CellTiter-Glo, 48 h; activity (max response): stronger effect = lower value; note: nearly all actives have a fitted effect of over 65% in size;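 for activity (max response): cells grown in serum-free medium with ITS supplement; % is set by controls: 0 for no effect and ±100 for the full control effect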
Method in brief: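 SW-13 cells in ITS-supplemented serum-free DMEM were plated overnight, then exposed for 48 h at 37C to compound titrations (up to 46 uM final). Viability was read by CellTiter-Glo luminescence; four-parameter logistic fits gave IC50 and efficacy.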
Potency is the fitted concentration of half-maximal effect.

CS(=O)(=O)c1ccc(-c2cnc(N)c(C(=O)Nc3ccccc3)n2)cc1
inactive: Potency [2] | Potency [3]
active: Potency [1] 2.91 µM | Potency [4] 8.33 µM | Potency [5] 8.33 µM | Potency [6] 9.35 µM | Potency [7] 8.33 µM

COc1ccc(-c2ccc3c(N4CCOCC4)nc(N4C[C@@H](C)O[C@@H](C)C4)nc3n2)cc1CO
active: Potency [1] 1.32 µM | Potency [2] 2.96 µM | Potency [8] 1.32 µM | Potency [9] 1.87 µM | Potency [4] 1.05 µM | Potency [5] 1.48 µM | Potency [6] 1.87 µM | Potency [7] 2.64 µM | Potency [10] 631 nM

Cc1ccc(C(C)(O)c2nc3ccccc3s2)c(C)c1 (centres undefined)
active: Potency [1] 16.6 µM | Potency [2] 13.2 µM | Potency [4] 14.8 µM

OCCN(CCO)c1nc(N2CCCCC2)c2nc(N(CCO)CCO)nc(N3CCCCC3)c2n1
inactive: Potency [2] | Potency [5]
1.46 µM (active) and inactive: Potency [10]
active: Potency [1] 18.8 µM and 14.8 µM

Cc1ccc(-n2[nH]c(C)c(N=Nc3cccc(-c4cccc(C(=O)O)c4)c3O)c2=O)cc1C
active: Potency [1] 13.3 µM | Potency [3] 16.6 µM
inactive: Potency [2] | activity (max response) [11] 7.78%

CS(=O)(=O)CCNCc1ccc(-c2ccc3ncnc(Nc4ccc(OCc5cccc(F)c5)c(Cl)c4)c3c2)o1
active: Potency [1] 16.8 µM and 8.2 µM and 11.8 µM | Potency [2] 18.7 µM | Potency [9] 18.7 µM | Potency [4] 18.7 µM | Potency [11] 18.4 µM and 14.1 µM | Potency [10] 23.1 µM and 17.8 µM
inactive: Potency [3]
